Test results as given in PubChem BioAssay.
Several values for one entry are separate records, joined by “and”; a condition that tells them apart may be missing. Equal entries are not always repeated.

Tests used:
[1] = system: Human papillomavirus type 1a protein E7 (residues 44-93); test: small molecules binding HPV E7 44-93 – biochemical, small-molecule microarray, residues 44-93, 635 nm fluorescence, primary screen (AID 1108); settings: fluorescence 635 nm, higher = more signal;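 further: E7 fragment applied at 1 µg/mL in TBST for 1 h at 4 C; score combines spot fluorescence with its signal to noise ratio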
[2] = hepatitis C replication reporter changes, two-sided – Huh7 cells, luciferase reporter, HCV replication inhibitor project, primary screen (AID 1109); settings: Huh7 HCV replicon luciferase reporter, 48 h; higher = more signal;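 further: huh7 hepatoma cells harbouring a luciferase neomycin HCV replicon reporter; luciferase luminescence as measure of HCV replicon replication; test concentration not given here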
[3] = target: Left-right determination factor 2 (Homo sapiens) (UniProt O00292); test: small molecules binding LEFTY2 protein – biochemical, small-molecule microarray, 635 nm fluorescence scan, primary screen (AID 1110); settings: higher = more signal
[4] = target: Calmodulin-1 (Homo sapiens) (UniProt P0DP23); test: small molecules binding calmodulin-1 with EGTA – biochemical, small-molecule microarray, Cy5-labelled CALM1, profiling panel (AID 1111); settings: Cy5-CALM1 binding fluorescence, higher = more signal;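 further: labelled calmodulin applied in Tris saline Tween buffer holding calcium plus EGTA and DTT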
[5] = target: Calmodulin-1 (Homo sapiens) (UniProt P0DP23); test: small molecules binding Ca-loaded calmodulin-1 – biochemical, small-molecule microarray, Cy5-labelled CALM1, plus calcium, artefact control for SMM control-protein annotation, profiling panel (AID 1112); settings: Cy5-CALM1 binding fluorescence, higher = more signal;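 further: score merges spot fluorescence with signal to noise from triplicate slides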
[6] = probe aWnt5a binding to arrayed compounds – biochemical, biotinylated probe, 635/667 nm fluorescence, primary screen (AID 1113); settings: small-molecule microarray, higher = more signal;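 further: score merges 667 nm fluorescence intensity with signal-to-noise per printed feature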
[7] = probe aShh binding to arrayed compounds – biochemical, biotinylated probe, 635/667 nm fluorescence, primary screen (AID 1114); settings: small-molecule microarray, higher = more signal;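 further: probe is biotin-labelled aShh protein from a stem cell growth factor screen; measures binding of labelled protein to compounds printed on the slide; score merges feature fluorescence at 667 nm with signal-to-noise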
[8] = probe aNog binding to arrayed compounds – biochemical, biotinylated probe, 635/667 nm fluorescence, primary screen (AID 1115); settings: small-molecule microarray, higher = more signal;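 further: probe is biotinylated aNog protein used at 0.15 µg/mL for 1 h at 4 C; z-score combines 667 nm fluorescence of each spot with its signal to noise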
[9] = target: Torsin-1A-interacting protein 1 (Homo sapiens) (UniProt Q5JTV8); test: compound microarray binding of lysate hLAP1 – cell lysate, small-molecule microarray, COS7 lysate, 635/667 nm fluorescence, primary screen (AID 1116); settings: 635 nm fluorescence, higher = more signal
[10] = target: Alpha-bungarotoxin (Bungarus multicinctus) (UniProt P60615); test: compounds binding labelled alpha-BTX control protein – biochemical, small-molecule microarray, Alexa647 label, 635/667 nm fluorescence, artefact control for SMM control protein annotation, profiling panel (AID 1117); settings: alpha-BTX-A647 binding fluorescence, higher = more signal
Sequence of Alpha-bungarotoxin (Bungarus multicinctus) (P60615 whole entry, looked up): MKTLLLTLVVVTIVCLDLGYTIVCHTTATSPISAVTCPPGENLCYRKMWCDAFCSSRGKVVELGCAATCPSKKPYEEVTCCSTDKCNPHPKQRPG

Sequence of Left-right determination factor 2 (Homo sapiens) (O00292 whole entry, looked up): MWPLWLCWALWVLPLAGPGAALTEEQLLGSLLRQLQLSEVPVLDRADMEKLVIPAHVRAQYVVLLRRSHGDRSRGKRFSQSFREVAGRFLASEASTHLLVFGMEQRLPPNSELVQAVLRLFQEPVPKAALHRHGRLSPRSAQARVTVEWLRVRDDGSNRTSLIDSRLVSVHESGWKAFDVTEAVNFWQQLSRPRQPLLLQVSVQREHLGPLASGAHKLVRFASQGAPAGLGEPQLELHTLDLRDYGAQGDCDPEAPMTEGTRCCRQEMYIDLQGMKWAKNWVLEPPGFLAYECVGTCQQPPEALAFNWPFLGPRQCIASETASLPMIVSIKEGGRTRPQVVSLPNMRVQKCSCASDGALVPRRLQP
Sequence of Torsin-1A-interacting protein 1 (Homo sapiens) (Q5JTV8 whole entry, looked up): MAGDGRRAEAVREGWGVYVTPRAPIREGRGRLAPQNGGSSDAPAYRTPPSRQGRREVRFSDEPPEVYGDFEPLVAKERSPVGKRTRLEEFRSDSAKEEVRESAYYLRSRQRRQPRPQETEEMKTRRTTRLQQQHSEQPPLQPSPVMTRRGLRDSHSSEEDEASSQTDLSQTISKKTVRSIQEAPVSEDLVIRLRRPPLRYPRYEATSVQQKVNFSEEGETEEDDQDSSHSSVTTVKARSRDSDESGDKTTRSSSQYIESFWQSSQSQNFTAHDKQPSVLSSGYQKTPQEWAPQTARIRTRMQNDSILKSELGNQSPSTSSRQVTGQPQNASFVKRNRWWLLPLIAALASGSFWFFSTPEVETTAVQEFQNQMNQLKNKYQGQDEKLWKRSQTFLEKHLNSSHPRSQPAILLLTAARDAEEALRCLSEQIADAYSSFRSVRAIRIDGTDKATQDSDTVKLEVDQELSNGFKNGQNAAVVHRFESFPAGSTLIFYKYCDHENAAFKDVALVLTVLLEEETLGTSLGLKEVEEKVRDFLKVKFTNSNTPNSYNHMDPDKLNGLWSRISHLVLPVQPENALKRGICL

Structure (SMILES)	composite z-score [1]	z-score [2]	composite z-score [3]	composite z-score [4]	composite z-score [5]	composite z-score [6]	composite z-score [7]	composite z-score [8]	composite z-score [9]	composite z-score [10]
C=CCN(C(=O)C1N(c2c(Cl)cccc2CO)C(=O)C2C(C(=O)O)C3C=CC21O3)c1ccc(OC)cc1 (stereo not given)	-0.716 and -1.82	-1.14 and -0.0856	-2.79 and -1.79	-0.746 and -0.798	-0.0974 and 0.407	-0.355 and -0.242	-0.487 and -0.336	-0.218 and -0.24	-0.809 and -0.822	-0.64 and -2.45
CC(CO)N1C(=O)[C@@H]2C3C(=O)OCCC=C[C@H]3OC23C=CCN(C(C)(C)C)C(=O)[C@@H]13 (stereo not given in full)	-0.925 and -1	-0.319 and -0.502	-1.51 and -0.114	-0.286 and -0.991	1.02 and -1.03	-0.222 and -0.0584	-0.168 and -0.0553	-0.219 and -0.46	0.232 and 1.48	-2.94 and -0.198
C=C[C@@H](C)[C@@H](O)c1ccc(OCCO)cc1	-1.62 and -1.54	-0.934 and -0.376	-2.93 and -2.01	-0.905 and -0.8	0.129 and 0.206	-0.286 and -0.27	-0.221 and -0.17	-0.512 and -0.141	-0.603 and 1.44	-1.5 and -1.44
CO[C@H]1COC(=O)CC=C[C@@H](C)COC(=O)[C@@H](OCc2ccccc2)C=C[C@@H]1C	-0.418	-0.0629	1.32	-0.779	-2.05	-0.34	0.149	-0.378	0.417	0.205
C[N+](C)(C)CCCCCCNC(=O)[C@H]1C[C@H]2C(=O)N[C@@H](CCCC[N+](C)(C)C)C(=O)N2[C@H]1c1ccc(O)cc1	-0.113 and 0.0498	-0.0901 and 0.0595	0.633 and -0.0601	-0.616 and -0.416	-0.452 and -1.03	-0.13 and -0.14	-0.124 and 0.0326	0.0637 and -0.303	-0.0201 and -0.413	1.02 and -1.54
CCCC[C@@H]1CN2[C@H](c3ccc(Br)cc3)[C@@H](C)CC[C@H]2C(=O)O1	-0.519 and 0.166	-0.403 and -0.983	0.189 and 0.327	-0.254 and -0.255	-0.329 and -0.334	-0.232 and -0.104	-0.273 and -0.138	0.153 and 0.0051	0.0737 and 0.259	0.412 and 0.575
CCOC(=O)[C@H](Cc1ccccc1)NC(=O)CCC1CC(OC(=O)NCc2cccc3ccccc23)CC2(CCCC(COC(=O)NCCCN3CCCC3=O)O2)O1 (stereo not given in full)	1.28	-0.963	0.752	0.394	-0.267	-0.2	-0.279	-0.17	0.403	0.552
C=CCN(C(=O)C1N(CCCCCCO)C(=O)C2C(C(=O)O)C3C=CC21O3)C(C)(C)C (stereo not given)	-1.46 and -0.783	0.31 and -0.387	-3.98 and -3.63	-0.332 and -0.397	0.915 and 0.825	-0.348 and -0.364	-0.221 and -0.123	-0.176 and 0.338	-1.85 and -0.489	-1.42 and -1.95
C=CCN(C(=O)C1N(CCOCCO)C(=O)C2C(C(=O)O)C3C=CC21O3)C(C)(C)C (stereo not given)	-1.22 and -1.53	0.178 and 0.975	-4.53 and -1.35	-0.219 and -0.133	0.785 and 0.498	-0.27 and -0.352	-0.138 and -0.214	-0.158 and -0.509	-1.53 and -1.78	-0.606 and -0.737
C=CCN(C(=O)C1N(c2c(Cl)cccc2CO)C(=O)C2C(C(=O)O)C3C=CC21O3)C(C)(C)C (stereo not given)	-0.375 and -1.73	-0.892 and -0.519	-2.64 and -2.81	-0.68 and -0.347	-0.0519 and 0.673	-0.334 and -0.28	-0.544 and -0.123	0.793 and -0.124	-0.879 and -1.71	-1.09 and -1.44
CCOC(=O)c1ccc(NC(=O)O[C@H]2[C@H](OC(=O)Nc3ccccc3)[C@@H](OC(=O)Nc3ccccc3)[C@@H](OC)O[C@@H]2CO)cc1	0.249 and 1.18	-3.3 and -1.82	0.772 and 0.53	2.04 and 1.81	0.114 and -0.0271	0.0618 and 0.199	0.613 and 0.204	1.32 and 0.386	1.2 and 1.5	2.04 and 1.85
COC(=O)C1=C(C)N(Cc2ccccc2)C2=C3C(=O)N(C)C(=O)[C@@H]3[C@@](O)(C(=O)OC)C(=O)N2[C@@H]1c1ccccc1	-0.517 and 0.0656	-0.0888 and 1.05	0.356 and 0.796	-0.403 and -0.324	-0.668 and -0.691	-0.124 and -0.0735	-0.0035 and -0.16	-0.0705 and -0.272	0.015 and -0.101	0.871 and 0.167
C=C[C@H](C)[C@@H](O)c1ccc(OCCO)cc1	-1.92 and -0.467	0.15 and 0.616	-1.11 and -1.45	-0.827 and -0.366	0.717 and 0.1	-0.261 and -0.252	-0.289 and 0.0639	-0.194 and -0.381	-0.998 and 0.225	-1.12 and -0.0745
C=C[C@H](OC)[C@@H](O)c1ccc(OCCO)cc1	-1.76 and -0.748	-0.142 and 1.09	-1.51 and -1.36	-1.51 and -0.219	-0.045 and -0.319	-0.262 and -0.213	-0.276 and -0.221	-0.674 and -0.402	0.376 and -0.199	-1.55 and -1.04
CCN1C(=O)[C@H]2[C@H]3[C@H](O)[C@H](O)CC(=NNC(=O)OCc4ccc(OC)cc4)[C@H]3CC[C@H]2C1=O	-0.432	0.182	0.261	-0.222	0.161	0.0597	0.0611	0.664	0.537	0.379
C=CCN(C(=O)C(c1cccs1)N(C(=O)/C=C\C(=O)O)c1ccc(CCO)cc1)c1ccc(OC)cc1 (stereo not given)	-1.01 and -1.64	-0.465 and -0.171	-3 and -5.82	-0.453 and -1.54	0.742 and -0.222	-0.203 and -0.27	-0.0709 and -0.138	-0.541 and -0.126	-1.16 and -1.72	-0.664 and -2.33
CC(C)OC(=O)C=C1C[C@@H](c2ccccc2)O[C@@H](c2ccccc2)O1	1.48 and 1.45	-2.1 and -1.36	0.826 and 0.795	0.056 and 1.23	-0.147 and -0.505	0.166 and 0.0915	-0.185 and 0.131	0.286 and 0.403	1.3 and 1.28	1.03 and 1.75
CCCC[C@@H]1CN2[C@@H](CC[C@@H](C)[C@@H]2c2ccc(Br)cc2)C(=O)O1	1.27 and 1.07	-1.44 and -0.195	0.379 and 0.292	0.0614 and 0.32	-0.242 and -0.217	-0.152 and -0.13	0.0756 and -0.0553	-0.198 and 0.121	0.0865 and -0.0158	0.439 and 0.105
